Pf growth 48h: Primary qHTS for delayed death inhibitors of the malarial parasite plastid, 48 hour incubation; P. falciparum luciferase growth in erythrocytes, 48 h; Potency, µM (doses to about 28.7 µM), actives largely listed as inhibitors; 5.9% of 310,000 active; AID 504832, 2011
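Growth was read as firefly luciferase luminescence after a 48 h, 37 C, 5% CO2 exposure of compounds to reporter-bearing P. falciparum cultures (0.1% parasitemia, 2% hematocrit final) in Albumax-supplemented RPMI 1640.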
CHX counter: Cycloheximide Counterscreen for Small Molecule Inhibitors of Shiga Toxin; max response, %; AID 2314, 2010; 12% of 300,000 active; cell reporter, cycloheximide protein synthesis inhibition counterscreen; in the data active means max response mostly above about 13%, no sharp cut-off; inactive means mostly below about 14%; further: read at 38.3 µM for the half of the compounds with a filed dose
HCMV antiviral: qHTS Assay for inhibitors of the human cytomegalovirus (HCMV) | HFF cells, HCMV-luciferase reporter, 72 h; hits give low values | activity change, negative = inhibition, % at 57.5 µM | 4.5% of 410,000 active | AID 1259415, 2018; in the data active means activity change below about -60%; inconclusive means no clear call, values can overlap the other calls; inactive means above about -39%
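Cell-based, HFFs, 1000 cells/well, 16 h 37C; cpds in DMSO + HCMV-luc, MOI 1 PFU/cell; 72 h 37C; OneGlo luminescence after 5 min RT; norm. to buffer vs Salinomycin 10uM.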
Shiga toxin inh: A qHTS for Small Molecule Inhibitors of Shiga Toxin. Vero cells, Shiga toxin protein synthesis inhibition reporter. AID 2315, 2010. inhibition, % at 38.7 µM. 9.2% of 290,000 active; in the data active means inhibition mostly above about 28%, no sharp cut-off; inactive means mostly below about 43%
Pf growth 96h: Primary qHTS for delayed death inhibitors of the malarial parasite plastid, 96 hour incubation; P. falciparum luciferase reporter growth, 96 h; Potency, µM (highest dose often 28.7 µM), actives largely listed as inhibitors; 6.9% of 320,000 active
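Luminescence readout: decreased luciferase signal marks inhibited growth of reporter-expressing P. falciparum in infected red cells (2% hematocrit, 0.05% parasitemia final), exposed to compound two generations (96 h, 37 C, 5% CO2).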
Hits are given with their value; . = inactive; ? = inconclusive; / = not tested or not shown. Hits are enriched below; roughly 20% of the tested compounds scored in any of these assays. Unless noted, the call rests on the fitted dose curve; in most records, active means well fitted inhibition curve with a large enough effect; inconclusive means small, poorly fitted or top-dose-only effect, or another doubt; inactive means no such curve, though single readings can be large or run the other way.

SMILES	Pf growth 48h	CHX counter	HCMV antiviral	Shiga toxin inh	Pf growth 96h
COc1ccc(NC(=S)N(Cc2ccc(N(C)C)cc2)Cc2ccco2)cc1	.	14	.	.	0.66µM
O=C(CN1CCCC1)Nc1ccc(-c2nc3cc(NC(=O)CN4CCCC4)ccc3o2)cc1	2.33µM	33.3	-100.0	72.8	?
CCC1Oc2ccccc2C(=O)N(CC(=O)c2ccc3c(c2)OCCO3)C1=O (stereo not drawn)	.	34.1	.	.	.
O=C(CSc1nc2nn(-c3ccccc3)c(=O)c-2c2n1CCCCC2)Nc1cccc(F)c1	/	/	.	/	/
COc1ccc(Nc2nc(NCc3ccco3)nc(N/N=C/c3ccc(O)cc3)n2)cc1	?	16.0	-61.0	70.4	.
Cc1ccc(OCCCSc2n[nH]c(N)n2)cc1	.	15	.	.	.
Cc1cccc(OCC(=O)Nc2ccc3oc(-c4ccccc4F)nc3c2)c1	/	/	.	/	/
O=C(N/N=C/c1cccc2cccnc12)c1ccccc1O	?	32	-103	84	.
Cc1cccc(N/C(=N/S(=O)(=O)c2ccccc2)c2ccccc2)n1	.	15.0	.	.	.
COC(=O)C1=C(C)N(C)C(=O)NC1c1cc2c(cc1Br)OCO2 (stereo not drawn)	.	.	.	.	.
Cc1ccccc1-n1c(O)c(C=Nc2ccc(N(C)C)cc2)c(=O)[nH]c1=O	2.6µM	.	.	.	1.9µM
Cc1cccc(NC(=O)c2sc3ncnc(N(C)C4CCCCC4)c3c2C)c1C	/	/	.	/	/
CCCC(=O)NCc1ccncc1	.	.	.	.	.
Nc1cc2ccncc2c2ccccc12	0.117µM	.	-95.6	.	?
CCc1ccccc1NC(=O)C1CCCN(C(=O)c2cnn(-c3ccccc3)c2-n2cccc2)C1 (stereo not drawn)	/	/	.	/	/
CCC1(C)C(Nc2c(C)cccc2C)=NC(=S)N1c1ccc(NC(C)=O)cc1 (stereo not drawn)	.	.	.	.	.
CN(C(=O)COc1ncnc2ccc(Br)cc12)C1CCCCC1	/	/	.	/	/
CCc1ccc(S(=O)(=O)c2cn(CC(=O)Nc3ccc(F)c(Cl)c3)c3ccccc3c2=O)cc1	/	/	.	/	/
O=C(N1CCOCC1)N1CCN(S(=O)(=O)c2ccc(F)cc2)CC1	.	.	.	/	.
CCOc1cc2[nH]c(=O)n(Cc3ccc(C(=O)N4CCN(c5ccccc5)CC4)cc3)c(=O)c2cc1OCC	/	/	.	/	/
COc1ccc(-c2ccc(NS(=O)(=O)c3ccccc3Cl)cc2)nn1	/	/	.	/	/
NC(=O)C1=NOC(CNc2ncc(C(F)(F)F)cc2Cl)C1 (stereo not drawn)	/	36	.	87	.
COc1ccc(NC(=O)c2ccc(NC(=O)c3ccncc3)cc2)cc1	.	.	.	.	.
S=c1[nH]nc(-c2ccccn2)n1/N=C/c1ccccc1	.	.	.	.	.
CC1=C(c2ccc(Cl)cc2)S(=O)(=O)NC1=NCc1ccc(C)cc1	/	/	.	/	/
SMILES	Pf growth 48h	CHX counter	HCMV antiviral	Shiga toxin inh	Pf growth 96h
CCCCCn1c(CCC(=O)Oc2ccccc2OC)nc2c1c(=O)[nH]c(=O)n2CCCC	/	.	.	.	13.1µM
CCC(Cc1ccccc1)NC(=O)C1CCN(c2nn3c(=O)cc(C)nc3s2)CC1 (stereo not drawn)	.	.	.	.	10.4µM
COc1ccccc1NC(=O)CSc1nnc(-c2ccc(NC(C)=O)cc2)n1C	.	.	.	.	?
CCOc1nc(Nc2ccc(OC)c(Cl)c2)nc(OCC)n1	/	.	.	.	13µM
Cc1ccccc1Cn1c2ccccc2c2cnn(CC(=O)NC(C)CCc3ccccc3)c(=O)c21 (stereo not drawn)	/	/	-75	/	/
O=Nc1[nH]c(=O)c(/C=C(\O)c2ccccc2)nc1NO	.	59	.	62	.
CC1CCc2c(sc3nc(C(C)(C)C)nc(N4CCN(C(=O)CCl)CC4)c23)C1 (stereo not drawn)	.	19.8	-102.6	46.2	6.57µM
C/C(=N/N1CCN(c2ccccn2)CC1)c1ccc([N+](=O)[O-])cc1	.	31.2	.	21.2	.
COc1ccc(Cl)cc1NC(=O)CN(C)CC(=O)Nc1ccc(Br)cc1	.	.	.	.	.
CCC(Oc1ccc(F)cc1)C(=O)Nc1nc2c(s1)CCCC2 (stereo not drawn)	/	/	.	/	/
COc1ccc(OCC(=O)Nc2ccccc2O)cc1	/	36	/	75	.
CC1CCCCN1S(=O)(=O)c1ccc(C(=O)N(CCCN(C)C)c2nc3cc4c(cc3s2)OCO4)cc1 (stereo not drawn)	?	.	-70	.	?
O=C(N/N=C/c1cc([N+](=O)[O-])ccc1O)c1ccc(COc2ccc3c(c2)CCC3)o1	?	.	-96	.	9.3µM
CN(CC1CCOCC1)C(=O)CC1C(=O)NCCN1Cc1ccc(-c2ccccc2)cc1 (stereo not drawn)	.	.	.	.	?
Cc1ccc(C2c3c(oc4ccc(Cl)cc4c3=O)C(=O)N2CCCN2CCOCC2)o1 (stereo not drawn)	?	9.5	/	.	?
O=C(C[n+]1ccc(Cc2ccccc2)cc1)Nc1ccc([N+](=O)[O-])cc1Cl	.	.	.	.	.
Cc1c(C(=O)NCc2ccc(F)cc2)sc2nc(-c3ccccc3)cn12	/	/	.	/	/
COc1ccc(Cl)cc1NC(=O)Cn1c(=O)c(-c2ccccc2NC(C)=O)nc2ccccc21	/	/	.	/	/
CCCn1c(SCC(=O)N(C2CCCCC2)C2CCS(=O)(=O)C2)n[nH]c1=O (stereo not drawn)	.	/	.	/	.
CCOc1cc(CNC(=O)c2ccc3c(c2)N(C)C(=O)C2CCCCN32)ccc1OC (stereo not drawn)	/	/	.	/	/
COc1ccc(CCc2cc(OC)cc(=O)o2)cc1	.	19	.	.	1.9µM
O=C(Cc1n[nH]c(=O)c2ccccc12)Nc1cccc(S(=O)(=O)N2CCCCCC2)c1	9.28µM	/	.	/	?
CCOC(=O)c1sc(-c2ccccc2)nc1C	.	34	.	.	?
COc1ccc(COc2cccc(C=O)c2)cc1	.	/	.	/	.
Cc1cccc(NC(=S)NC(C)(C)CC(C)(C)C)c1	.	.	-64.5	.	?
SMILES	Pf growth 48h	CHX counter	HCMV antiviral	Shiga toxin inh	Pf growth 96h
CCOc1cc(/C=N/NC(=O)c2ccc3c(c2)OCCO3)cc(Br)c1O	.	12	.	77	.
CCN(CC)S(=O)(=O)c1cccc(NC(=O)c2ccc(Br)cc2)c1	?	.	?	.	.
COc1cccc(NC(=O)c2nc3ncccn3n2)c1	.	48	.	65	?
C[C@H](CO)N1C[C@H](C)[C@H](CN(C)S(=O)(=O)c2cccc(F)c2)Oc2ncc(-c3cccc(C(=O)N(C)C)c3)cc2C1=O	/	/	.	/	/
Cc1ccc2cc3cc(C(=O)N4CCN(C(=O)c5ccco5)CC4)sc3nc2c1	?	18.9	.	.	.
N#Cc1ccc(CN2CCN(C(=O)c3ccc(S(=O)(=O)NCc4ccco4)cc3)CC2)cc1	?	/	.	/	3.7µM

Screens from PubChem.
